{
  "source": "PubChem BioAssay (EPA / NIEHS)",
  "note": "Inconclusive results are not listed. Active and inactive are the calls of the source. Rule for the calls: active = hit-call score of the fitted dose curve at least 0.9, where 1 is the maximum; inconclusive = response in the unintended direction; inactive = score below 0.9.",
  "data": [
    {"assay": "TOX21_p53_BLA_p3_viability: Viability Assessment in the Tox21 HCT-116 p53 Agonism Beta-lactamase Assay, Phase 3 (AID 2283593);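 note: cells exposed to compound for 16 h before reading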", "from_the_text": "TOX21_p53_BLA_p3 is a cell-based, single-readout assay that uses HCT116, a human intestinal cell line, […] in a 1536-well plate.TOX21_p53_BLA_p3_viability is an assay readout measuring cellular ATP content and detected with CellTiter-Glo Luciferase-coupled ATP quantitation.TOX21_p53_BLA_p3_viability used a type of viability reporter where loss-of-signal activity can be used to understand changes in the cell viability. Furthermore, this assay endpoint can be referred to as a secondary readout, because this assay has produced multiple assay endpoints where this one serves a viability function. To generalize the intended target to other relatable targets, this assay endpoint is annotated to the cell cycle intended target family, where the subfamily is cytotoxicity.\nThawing Method: Place 14 mL of pre-warmed thaw medium into a 15 mL of conical tub. Remove the vial of cells to be thawed from liquid nitrogen and thaw rapidly by placing at 37C in a water bath with gentle agitation for 1-2 minutes. Decontaminate the vial by wiping with 70% ethanol before opening in a biological safety cabinet. Transfer the vial contents drop-wise into 14 mL of thaw medium in a sterile 15-mL conical tub. Centrifuge cells at 900 rpm for 4 minutes and resuspend in thaw medium. Transfer contents to the T75 tissue culture flask containing Thaw Medium and place flask in a humidified 37C/5% CO2 incubator. Switch to growth medium at first passage.Propagation Method: Aspirate medium, rinse once in DPBS, add 0.25% Trypsin/EDTA and swirl to coat the cell evenly. Add an equal volume of Growth Medium to inactivate Trypsin after 2-3 minutes incubation at 37C. Centrifuge cells at 900 rpm for 4 minutes and resuspend in growth medium. Cell should be passage or fed at least twice a week.Assay Protocol: Harvest cells from culture in growth medium and resuspend in assay medium. 2.2 Dispense 4000 cells/5 uL/well into 1536-well black/clear bottom plates using a Multidrop dispenser. After the cells were incubated at 37C for 5 hours, 23 nL of compounds dissolved in DMSO were transferred to the assay plate by a PinTool resulting in a 217-fold dilution. Incubate the plates for 16 hours at 37C, 5% CO2. Add 1 uL of 6X LiveBLAzer FRET B/G (CCF4-AM) Substrate Mixture to each well using a BioRAPTR dispenser and incubate the plates at room temperature for 2 hours. Measure fluorescence intensity at 460 and 530 nm emission and 405 nm excitation by an Envision detector. Data is expressed as the ratio of 460nm/530nm emissions. Add 4 uL of Cell-titer Glo to each well using BioRAPTR and incubate the plates at room temperature for […]. For cell viability readout that measures cytotoxicity, 4 ul/well of CellTiter-Glo reagent was added into the assay plates using a Flying Reagent Dispenser. After 30 min incubation at room temperature, the luminescence intensity in the plates was measured using a ViewLux plate reader.", "values": [
      {"smiles": "C1CCOC1", "outcome": "inactive"},
      {"smiles": "C=CC(=O)OCCCC", "outcome": "inactive"},
      {"smiles": "Cc1ccc(S(=O)(=O)Oc2ccc(N=Nc3ccc(-c4ccc(N=Nc5c(O)ccc6cc(S(=O)(=O)O)cc(S(=O)(=O)O)c56)c(C)c4)cc3C)cc2)cc1", "outcome": "inactive"},
      {"smiles": "CCN(CCN)c1cccc(C)c1", "outcome": "inactive"},
      {"smiles": "CC(=O)OCCCc1ccccc1", "outcome": "inactive"},
      {"smiles": "Cc1ncc[nH]1", "outcome": "inactive"},
      {"smiles": "Nc1ccccc1[N+](=O)[O-]", "outcome": "inactive"},
      {"smiles": "Cc1ccc2c(c1)C(=O)OC2=O", "outcome": "inactive"},
      {"smiles": "OC[C@H]1O[C@@H](Oc2ccc(O)cc2)[C@H](O)[C@@H](O)[C@@H]1O", "outcome": "inactive"},
      {"smiles": "COc1cc([C@@H]2c3cc4c(cc3[C@@H](O[C@@H]3O[C@@H]5CO[C@@H](C)O[C@H]5[C@H](O)[C@H]3O)[C@H]3COC(=O)[C@H]23)OCO4)cc(OC)c1O", "outcome": "inactive"},
      {"smiles": "CCCSc1ccc2nc(NC(=O)OC)[nH]c2c1", "outcome": "inactive"},
      {"smiles": "CCCCCCCC(=O)OCC(O)CO", "note": "(stereo not given)", "outcome": "inactive"},
      {"smiles": "CCOCCOCCOCC", "outcome": "inactive"},
      {"smiles": "C=C(C)C(=O)OCCOCCOCCOC(=O)C(=C)C", "outcome": "inactive"},
      {"smiles": "COCCOC(=O)c1ccccc1C(=O)OCCOC", "outcome": "inactive"},
      {"smiles": "O=C(CC(=O)c1ccccc1)c1ccccc1", "outcome": "inactive"},
      {"smiles": "CS(C)=O", "outcome": "inactive"},
      {"smiles": "CC(C)OCCO", "outcome": "inactive"},
      {"smiles": "OCc1cccc(Oc2ccccc2)c1", "outcome": "inactive"},
      {"smiles": "CN1C(=O)c2ccccc2C1=O", "outcome": "inactive"},
      {"smiles": "CN(C)C(=O)Nc1ccc(Oc2ccc(Cl)cc2)cc1", "outcome": "inactive"},
      {"smiles": "O=C1OC(=O)c2c(Cl)c(Cl)c(Cl)c(Cl)c21", "outcome": "inactive"},
      {"smiles": "N[C@@H](Cc1cc(I)c(Oc2cc(I)c(O)c(I)c2)c(I)c1)C(=O)O", "outcome": "inactive"},
      {"smiles": "CCCCCCOC(=O)C(C)C", "outcome": "inactive"},
      {"smiles": "CC(C)CCCCCCc1ccc(OCCOCCO)cc1", "outcome": "inactive"},
      {"smiles": "CC(C)CCOC(=O)c1ccccc1", "outcome": "inactive"},
      {"smiles": "OCC#CCO", "outcome": "inactive"},
      {"smiles": "CC1(C)O[C@@H]2C[C@H]3[C@@H]4CCC5=CC(=O)C=C[C@]5(C)[C@@]4(F)[C@@H](O)C[C@]3(C)[C@]2(C(=O)CO)O1", "outcome": "inactive"},
      {"smiles": "CC=CC=CCOC(=O)C(C)C", "outcome": "inactive"},
      {"smiles": "NCCNc1cccc2ccccc12", "outcome": "inactive"},
      {"smiles": "CC1(C)O[C@@H]2[C@@H](CO[C@@]3(COS(N)(=O)=O)OC(C)(C)O[C@@H]23)O1", "outcome": "inactive"},
      {"smiles": "CCc1cc(Cc2cc(CC)cc(C(C)(C)C)c2O)c(O)c(C(C)(C)C)c1", "AC50": "16.1 µM (active)"},
      {"smiles": "O=C(O)CNc1ccccc1", "outcome": "inactive"},
      {"smiles": "Cc1c(Cl)cccc1[N+](=O)[O-]", "outcome": "inactive"},
      {"smiles": "CC(=O)c1c(C)c([N+](=O)[O-])c(C(C)(C)C)c([N+](=O)[O-])c1C", "outcome": "inactive"},
      {"smiles": "CCCN(CCC)S(=O)(=O)c1ccc(C(=O)O)cc1", "outcome": "inactive"},
      {"smiles": "CCCCCCCCCCCCCCN(CCO)CCO", "outcome": "inactive"},
      {"smiles": "Cc1ncc([N+](=O)[O-])n1CCO", "outcome": "inactive"},
      {"smiles": "CSCCC=O", "outcome": "inactive"},
      {"smiles": "CC1CC(O)CC(C)(C)C1", "note": "(stereo not given)", "outcome": "inactive"}
    ]}
  ]
}
